These results are taken from ChEMBL document CHEMBL1157539, “Thousands of chemical starting points for antimalarial lead identification” (Nature, 2010).

SMILES strings stand for the structures.

One assay has as its system Plasmodium falciparum. Briefly: GSK_TCMDC: Inhibition of Plasmodium falciparum Dd2 in whole red blood cells, using parasite LDH activity as an index of growth. Test compounds present at 2uM. It is filed as functional.
As to `O=C(O)C(F)(F)F.c1cc(CNCc2ccc3c(c2)OCO3)cc(-c2cccc(CNc3ccc4ncccc4c3)c2)c1`, the Inhibition is on record as 27%. Same read-out and setting: in the case of `CC(=O)N1Cc2ccccc2C1=O` it was 0%. `NS(=O)(=O)c1cccc(-c2ccc3nccc(-c4cccc(S(N)(=O)=O)c4)c3c2)c1`: the Inhibition was determined as 99%. Still for that read-out and setting: the value for `Cc1ccc2[nH]c([N-]C#N)nc2c1.[Na+]` was 0%. As to `O=C(Nc1ccc(Cl)cc1)NC1CCN(CCCCCNC(=O)C2CC2c2ccc(Cl)c(Cl)c2)CC1` (configuration not stated), the Inhibition is listed as 18%.

For `Cc1cc2c(NC(=O)NC3CCN(CCc4ccccc4Cl)CC3)cccc2cn1.Cl`, the Inhibition is 46%.

With `COc1ccc2c(c1C1CCN(CCCCNC(=O)c3ccc(-c4ccc(Cl)cn4)cc3)CC1)CCCC2`, the Inhibition came out at 49%.

The subject of another assay is HepG2. Briefly: GSK_TCMDC: Percent inhibition of human HepG2 cell line. Test compounds present at 10uM. It is filed as functional.
As for `COc1cc2nc(N(C)C)nc(Nc3ccc4c(cnn4Cc4ccccc4)c3)c2cc1OC`, the Inhibition stood at 90%.

In turn, `CC(C)CCCC(C)(C)NC[C@@H](O)[C@H](Cc1ccccc1)NC(=O)c1cccc(CCC2CC2)c1` showed an Inhibition of 100%. Still for that read-out and setting: the value for `CN(CCO)Cc1ccc(-c2ccc(NS(=O)(=O)c3cccc4cccnc34)cc2)cc1.O=C(O)C(F)(F)F` was 28%; that for `Cc1nc2nc(N)nc(N)c2c(C)c1Cc1c(Cl)cccc1Cl.Cl` was 7%. Still for that read-out and setting: in the case of `CC(C)CNCc1cccc(-c2cccc(CN(CCN(C)C)C(=O)NCCc3ccccc3)c2)c1.O=C(O)C(F)(F)F` it was 84%; in that of `Oc1ccc(Cl)cc1CN1CCCC(COC(c2ccc(F)cc2)c2ccc(F)cc2)C1` (configuration not stated), 20%; in that of `N#Cc1ccnc(-c2ccc(CNC3CCN(CC4Cn5c(=O)ccc6ccc(F)c4c65)CC3)cc2)c1.O=C(O)C(F)(F)F` (configuration not stated), 24%.

`CCCN1CCc2c(sc3nc(SCC(=O)Nc4ccc(C)cc4)n(-c4ccc(C)cc4)c(=O)c23)C1`: the Inhibition is 0%. Still for that read-out and setting: the value for `CN1CCN(c2ccnc3cc4c(cc23)N(Cc2ccccc2)CC4)CC1` was 0%; that for `Br.Clc1ccc(-c2nc(-c3ccncc3)c[nH]2)cc1Cl` was 1%. `CC(=O)Nc1ccc(C(=O)Nc2cccc(-c3cccc(-c4nc5ccccc5[nH]4)c3)c2)cn1` came in with an Inhibition of 3%. As for `COc1ccc(-c2ccc3c(-c4ccc(F)cc4)cnc(N)c3c2)cn1`, the Inhibition is on record as 4%.

Compound `Cc1sc(CNCCCNc2cc(=O)c3ccccc3[nH]2)c(I)c1C.Cl` gave an Inhibition of 0%. The same measure, in the same setting: in the case of `C=CCOC(=O)N1CCC(CNCc2cccc(-c3ccc(-c4nc5cccc(C)c5[nH]4)cc3)c2)C1.O=C(O)C(F)(F)F` (configuration not stated) it was 24%; in that of `Cc1ccc(Nc2nccc(N(C)c3ccc4c(c3)nc(NC(=O)Cc3ccc(Cl)c(Cl)c3)n4C)n2)cc1S(N)(=O)=O.O=C(O)C(F)(F)F`, 71%; in that of `Cc1cccc(-n2c(Nc3ccc(C)c(Cl)c3)nc3ccc(S(=O)(=O)NC(C)C(C)C)cc32)c1` (configuration not stated), 0%. On the same count and under the same terms, the value for `Cc1ccc(NC(=O)c2ccc(CN3CCCN(Cc4cccc(O)c4)CC3)cc2)cc1F.O=C(O)C(F)(F)F` was 48%; that for `CC1(C)NC(N)=NC(=N)N1OCc1cc(Cl)cc2c1OCOC2.Cl` was 65%.

With `CC1(CCc2ccccc2)N=C(N)N=C(N)C1c1ccc(Cl)c(Cl)c1.Cl` (configuration not stated), the Inhibition is 19%. The same measure, in the same setting: in the case of `Cc1ccc(CNC(=O)[C@H](Cc2ccccc2)Nc2cc(C)nc(NCCc3ccc(F)cc3)n2)cc1.O=C(O)C(F)(F)F` it was 10%. On the same count and under the same terms, in the case of `COc1ccccc1CCNc1nc(C)cc(N[C@@H](CC(C)C)C(=O)Nc2ccccc2)n1.O=C(O)C(F)(F)F` it was 16%; in that of `CCCCOc1c(CCNCCCCNCCc2cc(F)c3ccccc3c2OCCCC)cc(F)c2ccccc12.CS(=O)(=O)O`, 97%; in that of `COc1ccc(Nc2nccc(-c3ccc(NC(=O)c4cc5cc(F)ccc5[nH]4)cc3)n2)cc1`, 21%. On the same count and under the same terms, the value for `Cc1cc(N[C@@H](CC(C)C)C(=O)NCc2cccc(F)c2)nc(NCC2CCCCC2)n1.O=C(O)C(F)(F)F` was 3%; that for `FC(F)(F)c1ccc(CNCC2CCN(Cc3ccc4c(c3)OCO4)CC2)cc1.O=C(O)C(F)(F)F` was 27%. As to `CC(C)(C)c1ccc2[nH]c(-c3ccc(C(=O)NCCCc4ccccc4)cc3)nc2c1`, the Inhibition came to 11%. The same measure, in the same setting: in the case of `CCCN(CCC)C(=O)c1cc(C(=O)N[C@@H](Cc2ccccc2)[C@H](O)CNC(C)(C)c2cccc(C(F)(F)F)c2)cc(N2CCCCS2(=O)=O)c1` it was 19%; in that of `CN(C)CCOC(=O)C1(O)CCC2CC1C2(C)C.Cl` (configuration not stated), 10%.

On to `CC(C)C[C@@H](/C=N/N1CCOC1=O)NC(=O)[C@H](CC(C)C)NC(=O)c1ccc(F)cc1`, for which the Inhibition amounted to 1%.

In the case of `COCCCN=C(S)NN=C(C)c1ccccn1`, the Inhibition is given as 55%. Same read-out and setting: in the case of `CCCCCCCN(Cc1ccc(OC(C)(C)C(=O)OCC)cc1)C(=O)Nc1ccccc1OCC` it was 0%. Same read-out and setting: the value for `C=Cc1ccc(-c2c(C)[nH]c(C)c(Br)c2=O)cc1` was 0%. On the same count and under the same terms, in the case of `Cc1cc(NC(=O)c2ccco2)ccc1OC1CCN(Cc2ccc(C#N)cc2)CC1.O=C(O)C(F)(F)F` it was 2%; in that of `O=C(O)C(F)(F)F.c1cc(CNCc2ccc3c(c2)OCO3)cc(-c2cccc(CNc3ccc4ncccc4c3)c2)c1`, 18%; in that of `CC(=O)N1Cc2ccccc2C1=O`, 10%.

`NS(=O)(=O)c1cccc(-c2ccc3nccc(-c4cccc(S(N)(=O)=O)c4)c3c2)c1` showed an Inhibition of 40%.

Compound `Cc1ccc2[nH]c([N-]C#N)nc2c1.[Na+]` showed an Inhibition of 7%. On the same count and under the same terms, in the case of `O=C(Nc1ccc(Cl)cc1)NC1CCN(CCCCCNC(=O)C2CC2c2ccc(Cl)c(Cl)c2)CC1` (configuration not stated) it was 51%; in that of `Cc1cc2c(NC(=O)NC3CCN(CCc4ccccc4Cl)CC3)cccc2cn1.Cl`, 13%.

Consider `COc1ccc2c(c1C1CCN(CCCCNC(=O)c3ccc(-c4ccc(Cl)cn4)cc3)CC1)CCCC2`, for which the Inhibition amounted to 29%.

In general, Inhibition refers to the relative decrease from the control value, in per cent. A higher Inhibition goes with a strong effect.
